Source: PubChem BioAssay (NCATS)
Active and inactive are the calls of the source. How the calls were made is not given here.
Potency means the concentration at half of the fitted maximal effect.

The compounds below were run on HIV-1 nucleocapsid protein NCp7 (binding to TG oligonucleotide) (assay: HIV Nucleocapsid (AID 346;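 further: potency is for inhibitors that block NC binding and lower polarization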)). Details: HIV-1 NC / fluorescein-TGTGTGTG probe, fluorescence polarization.
Method in brief: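 Fluorescence polarization binding of 100 nM HIV-1 NC to 10 nM fluorescein-labelled TG4xF oligonucleotide. Buffer was Hepes pH 7.5 with 250mM NaCl, 1uM ZnCl2, TCEP and 2-mercaptoethanol. Compounds were incubated 1 hr at room temperature before the read.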
`COc1cccc(-c2cc(NCCc3c[nH]c4ccc(OC)cc34)ncn2)c1` was tested, and the Potency was > 20 µM (inactive). `CN1CCN(c2ccnc(-c3ccccc3C(F)(F)F)n2)CC1` was tested, and the Potency was > 20 µM (inactive). With `O=S(=O)(c1ccccc1)N1CCC[C@@]2(CCN(c3ccncc3)C2)C1` the Potency was > 20 µM (inactive). In the case of `Cc1cnc(CNc2ncncc2-c2ccccc2C(F)(F)F)cn1`, the Potency is reported as > 20 µM (inactive). With `O=C(Nc1cccc(F)c1)N1CCC2(CC1)CCN(C(=O)c1ccncc1)CC2` the Potency was > 20 µM (inactive). For `COc1ccccc1CNc1ncncc1-c1ccccc1OC`, the Potency was > 20 µM (inactive). `FC(F)(F)c1ccccc1-c1ccc2ncnc(NC3CC3)c2c1` was tested, and the Potency was > 20 µM (inactive). With `COc1ccccc1-c1cncnc1NCc1cccc(C)c1` the Potency was > 20 µM (inactive). For `Cc1ccccc1-c1nccc(NCCN2CCOCC2)n1`, the Potency was > 20 µM (inactive). `Cn1c(=O)c(-c2ccc(Cl)cc2)nc2cnc(N3CCNCC3)nc21` was tested, and the Potency was > 20 µM (inactive). `Clc1ccccc1-c1nccc(NCc2ccccc2)n1` was tested, and the Potency was > 20 µM (inactive). In the case of `O=C(c1cnccn1)N1CCC2(CC1)CN(Cc1ccccc1)C2`, the Potency is reported as > 20 µM (inactive). In the case of `CC(C)NC(=O)N1CCC2(CC1)CCN(C(=O)c1cccn1C)CC2`, the Potency is reported as > 20 µM (inactive). In the case of `N#Cc1cccc(NC(=O)N2CC[C@@]3(CCCN(C(=O)c4csnn4)C3)C2)c1`, the Potency is reported as > 20 µM (inactive). For `CN(Cc1ccco1)c1ccnc(-c2ccccc2C(F)(F)F)n1`, the Potency was > 20 µM (inactive). For `CS(=O)(=O)Nc1cccc(-c2nc(Nc3ccncc3)c3ccccc3n2)c1`, the Potency was > 20 µM (inactive). `Fc1ccc(Nc2ccnc(-c3ccoc3)n2)cc1` was tested, and the Potency was > 20 µM (inactive). `N#CCCn1c(=O)c(-c2ccc(Cl)cc2)nc2cnc(Oc3cccc(Cl)c3)nc21` was tested, and the Potency was > 4 µM (inactive). With `c1nc(N2CCNCC2)c2cc(-c3ccc4c(c3)OCO4)ccc2n1` the Potency was > 20 µM (inactive). With `O=C(c1ccco1)N1CCC2(CC1)CN(c1ccc(-c3ccccc3)cc1)C2` the Potency was > 20 µM (inactive). For `CC(C)NC(=O)N1CCC2(CC1)CCN(C(=O)c1cnccn1)CC2`, the Potency was > 20 µM (inactive). With `O=c1c(-c2ccc(Cl)cc2)nc2cnc(N3CCNCC3)nc2n1Cc1ccc(F)cc1` the Potency was > 20 µM (inactive). With `O=C(c1cccc(F)c1)N1CCC2(CC1)CN(c1ncccn1)C2` the Potency was > 20 µM (inactive). In the case of `N#Cc1cccc(NC(=O)N2CCCC3(CCN(C(=O)c4ccco4)CC3)C2)c1`, the Potency is reported as > 4 µM (inactive). For `Cc1noc(C)c1C(=O)N1CCC2(CC1)CCN(c1ccccn1)CC2`, the Potency was > 20 µM (inactive). With `COc1ccc(Oc2ncc3nc(C)c(=O)n(C[C@H]4CCCO4)c3n2)cc1` the Potency was > 20 µM (inactive). With `O=C(Nc1ccccc1)N1CCC2(CC1)CCN(C(=O)c1cnccn1)CC2` the Potency was > 20 µM (inactive). `CN1CCCC2(CCN(C(=O)c3cnccn3)CC2)C1` was tested, and the Potency was > 20 µM (inactive). In the case of `COc1ccc2[nH]cc(CCNc3nc(-c4ccccc4OC)nc4ccccc34)c2c1`, the Potency is reported as > 20 µM (inactive). With `Cc1noc(C)c1-c1nc(NC2CC2)c2ccccc2n1` the Potency was > 20 µM (inactive). With `Cn1cccc1C(=O)N1CCC2(CC1)CCN(C(c1ccccc1)c1ccccc1)CC2` the Potency was > 20 µM (inactive). For `COc1ccc(-n2c(=O)cnc3cnc(Nc4ccccc4)nc32)cc1`, the Potency was > 4 µM (inactive). With `CC(C)NC(=O)N1CCC2(CC1)CCN(S(C)(=O)=O)CC2` the Potency was > 20 µM (inactive). In the case of `COc1ccc(-n2c(=O)cnc3cnc(N(C)C)nc32)cc1`, the Potency is reported as > 20 µM (inactive). In the case of `Cc1nc2cncnc2n(Cc2ccccc2Cl)c1=O`, the Potency is reported as > 20 µM (inactive). For `Cn1cccc1C(=O)N1CCC2(CC1)CN(C(c1ccccc1)c1ccccc1)C2`, the Potency was > 20 µM (inactive). `c1ccc(CNc2ccnc(-c3ccc4c(c3)OCO4)n2)cc1` was tested, and the Potency was > 20 µM (inactive). `O=c1cnc2cnc(Oc3ccccc3)nc2n1Cc1ccc(F)cc1` was tested, and the Potency was > 20 µM (inactive). For `COc1ccccc1-c1cncnc1N(C)Cc1ccco1`, the Potency was > 20 µM (inactive). In the case of `COc1ccccc1CN1CCCC2(CCN(C(=O)c3c(C)noc3C)CC2)C1`, the Potency is reported as > 20 µM (inactive).
